Screening results deposited in PubChem BioAssay by Sanford-Burnham Center for Chemical Genomics.
Only some compounds are listed: those with a hit (about 2.6% of all), similar ones and a draw of the others.
eIF4H FP inh = inhibitors of RNA binding by human eIF4H. Q15056. eIF4H fluorescence polarization binding assay. hit rate 0.94% among 290,000. inhibition, % at 35 µM;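 note: calls also rest on retests at 20 µM and on dose response follow-up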
PHOSPHO1 inh = blocks human PHOSPHO1 phosphatase activity; Q8TCT1; recombinant PHOSPHO1, absorbance phosphatase assay; inhibition, % at 13.3 µM; hit rate 1.1% among 290,000; AID 1565; in the data active = inhibition above about 60%
Target sequence (Q8TCT1 whole entry, looked up): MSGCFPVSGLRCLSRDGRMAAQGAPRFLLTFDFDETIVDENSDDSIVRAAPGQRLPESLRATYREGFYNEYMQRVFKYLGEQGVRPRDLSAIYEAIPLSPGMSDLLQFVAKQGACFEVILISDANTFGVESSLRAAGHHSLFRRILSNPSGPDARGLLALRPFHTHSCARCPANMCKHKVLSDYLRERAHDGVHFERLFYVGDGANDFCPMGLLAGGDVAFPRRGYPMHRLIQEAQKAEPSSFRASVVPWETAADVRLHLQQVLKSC
MLLE-PAM2 inh = blocks PAM2 peptide binding to the PABP1 MLLE domain; hit rate 0.36% among 360,000; inhibition, % at 20 µM; AID 588489; P11940; GST-MLLE / FITC-PAM2 fluorescence polarization; in the data active = inhibition above about 35%, passing the limit was not always enough;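 note: plate controls were DMSO wells with GST-MLLE for no effect and wells lacking GST-MLLE protein for full effect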
PABP FP inh = PABP-poly(A) binding inhibition; PABP-poly(A) RNA binding, fluorescence polarization; inhibition, % at 35 µM; hit rate 1% among 290,000; AID 2014;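 note: calls also rest on retests at 20 µM and on dose response follow-up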
CRFR2-BP antag = blocks CRF-induced signaling of the CRF-BP/CRF-R2 complex. HEK293 CRF-R2/CRF-BP, CRF-induced calcium fluorescence. inhibition, % at 11.8 µM. hit rate 0.59% among 350,000. AID 588475;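 active = inhibition of the ligand-induced calcium signal above about 50% at the single tested concentration, limit read from the data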
Starred values were filed as active, the others as inactive; ? = inconclusive; . = not tested or not shown; + = active, no number. Unless noted, the rule behind the calls is not given here.

SMILES	eIF4H FP inh	PHOSPHO1 inh	MLLE-PAM2 inh	PABP FP inh	CRFR2-BP antag
O=[N+]([O-])c1ccc(N2CCOCC2)cc1NCc1ccccc1	-4	3	-5	2	64*
Cc1cccn2c(=O)c3cc(C(=O)NCCc4ccccc4)c(=N)n(Cc4ccco4)c3nc12	52	32	-7	38	12
CSc1ccc(C(c2c(C(=O)O)[nH]c3ccccc23)c2c(C(=O)O)[nH]c3ccccc23)cc1	53*	8	-5	23	13
COc1ccc(CC(=O)Nc2c3c(nn2C(C)(C)C)CS(=O)(=O)C3)cc1	-10	-1	2	10	1
C=CCO/N=C(/C)c1ccc(Oc2cnccn2)cc1	7.9*	-23	2	74*	2
COc1cc2c(cc1NC(=O)C(Cl)Cl)-c1ccc(NC(=O)C(Cl)Cl)cc1C2	.	.	10	.	28
CN(C)S(=O)(=O)c1ccc(N2CCCC2)c(C(=O)Nc2nc3ccc(F)cc3s2)c1	+	-14	4	62*	-5
O=C1C=C(NNC(=O)c2cccnc2)CC(c2ccco2)C1 (centres undefined)	?	2	45*	-21	-3
CSC1=N/C(=C\c2ccc(C)o2)C(=O)S1	21	92*	17	40	34
Cc1ccc(OCC(=O)c2cc(C)n(C)c2C)c([N+](=O)[O-])n1	76*	-20	-1	8	10
CCOc1ccc(NC(=O)CN2C(=O)NC(CCc3ccccc3)C2=O)cc1OCC (centres undefined)	.	.	-2	.	-11
O=C(CSc1nnc(-c2ccncc2)o1)N1CCCCCC1	-1	68*	4	6	-1
CC[n+]1cc(-c2ccccc2)nc(N2CCOCC2)n1	-3	100*	-113	68*	15
COc1ccc(C2CC(c3cccs3)=NN2C(=O)CCl)cc1OC (centres undefined)	-7	36	-44	2	-13
NC(=O)c1cc(Cc2ccccc2)sc1NC(=O)c1ccco1	6	24	25	8	-28
OC(c1cc(F)cc(Cl)c1)c1ncc(-c2ccccc2Cl)[nH]1 (centres undefined)	.	.	-9	.	.
CC(C)(C)NC(=O)NC(=O)CSc1cccc(C(F)(F)F)c1	23	-10	6	-2	-28
COCCn1c(SCC(=O)c2c(N)n(C)c(=O)n(C)c2=O)nc2ccccc21	3.0*	12	-1	61*	-2
Cc1ccc(C(=O)NNC(=S)NC(=O)COc2ccccc2)cc1	19	97*	18	11	-63
Cc1c(C(=O)OC/C(O)=C(\C#N)c2nc3ccccc3[nH]2)oc2ccc(Br)cc12	20	5	-43	-2	5
COc1cc2c(ccc3cc(OC)c(OC)c(O)c32)cc1O	74*	22	9	86*	-5
COc1ccc(Nc2ccc(S(=O)(=O)N3CCCCC3)cc2[N+](=O)[O-])cc1OC	1	-4	14	8	17
CCCS(=O)(=O)NC(=O)C1(C)CCN(C(=O)c2ccc(OC)cc2)C1 (centres undefined)	.	.	6	.	.
Cc1cccc(N2CCN(C(=O)CSc3nc4ccccc4nc3N3CC(C)OC(C)C3)CC2)c1C (centres undefined)	10	36	-7	7	6
C[C@@H](C(=O)NCCc1ccccc1)N1C(=O)N2CCc3c([nH]c4ccccc34)[C@@]2(C)C1=O	-1	18	3	6	-9
SMILES	eIF4H FP inh	PHOSPHO1 inh	MLLE-PAM2 inh	PABP FP inh	CRFR2-BP antag
OC1c2c(F)cccc2N=C2CCCCN21 (centres undefined)	.	.	8	.	.
O=C1CCN(N=Nc2cccc(Cl)c2)N1	-1	72*	.	8	.
O=C(COC(=O)Cc1cn2ccsc2n1)NC12CC3CC(CC(C3)C1)C2	8	-2	2	-6	-7
Cc1cc(C)c(C)c(S(=O)(=O)Nc2ccccc2C(=O)O)c1C	5	2	13	33	85*
O=C(NN=Cc1ccccc1OC(F)F)c1cccc(S(=O)(=O)N2CCCC2)c1	.	.	-2	.	-15
COc1cc(NC(=S)NCCN2CCOCC2)cc(OC)c1OC	0	41	27	-18	20
N#C/C(=C(\O)Cc1ccccc1)c1nc2ccccc2[nH]1	2	11	-2	9	0
COc1ccc(CCNc2nc3ccccc3n3nnnc23)cc1OC	?	-11	21	120*	-8
COC(=O)CC1C(=O)NCCN1C(=O)Nc1ccc(Cl)cc1 (centres undefined)	-8	2	5	-9	25
CCn1c(Cc2ccccc2)nnc1SCC(=O)c1c(N)n(C2CC2)c(=O)[nH]c1=O	.	.	-4	.	-1
CN(c1ccc(C(=O)Nc2cccnc2)cc1)S(=O)(=O)c1ccc(Cl)cc1	-23	63*	3	-8	-12
N/C(=N\OC(=O)COc1ccc([N+](=O)[O-])cc1)c1ccncc1	4	18	2	-11	-6
Cc1onc(-c2ccccc2)c1-c1nnc(CN2CCN(S(=O)(=O)c3ccccc3F)CC2)o1	.	.	-4	.	-6
CCCCCCCCS(=O)C1CCS(=O)(=O)C1 (centres undefined)	3	48	18	-2	1
O=C(O)C1=CCCNC1	.	.	4	.	57*
O=C(COc1ccc(Br)cc1)NNC(=O)c1ccc(-n2cncn2)c([N+](=O)[O-])c1	.	.	58*	.	5
O=C(Nc1ccc(-n2cnnn2)cc1)C(c1ccccc1)c1ccccc1	-10	32	1	62*	-8
Nc1cc(S(=O)(=O)Nc2ccccc2Cl)ccc1N1CCCCC1	.	.	23	.	-11
COc1ccc(OC)c(NC(=O)COc2ccc3c(c2)CCC3)c1	.	.	-1	.	13
O=C(c1ccc([N+](=O)[O-])cc1)N1CCc2ccccc2C1	4.6*	7	4	65*	16
COc1cc(C2N(Cc3ccccc3)CCN2Cc2ccccc2)ccc1OC(C)=O	15	25	-7	9	6
Cc1ccccc1-c1nn(-c2ccc(F)cc2F)cc1CNC1CC1	54*	9	0	+	-42
COC(=O)C(Nc1ccccc1Cl)(c1cc(C)c(O)c(C)c1)C(F)(F)F (centres undefined)	5	-11	14	-6	0
COCCCNC(=S)N(CCO)Cc1cc2cc3c(cc2[nH]c1=O)OCCO3	-5	41	40*	1	-20
O=C1/C(=C\c2ccco2)SC(=S)N1c1ccc(O)cc1	81*	-3	25	3	-1
C=CCn1cnc2c(c1=O)c1nc3ccccc3nc1n2/N=C/c1cccc(OC)c1OC	43	2	-6	3	54*
Cc1ccc(NC(=O)c2sc3ncn(CC(=O)N4CCN(c5ccccn5)CC4)c(=O)c3c2C)cc1Cl	-11	64*	-3	-18	-5
Cc1ccc(-c2ccc3c(c2)O[C@H](CN(C)Cc2cncnc2)[C@@H](C)CN([C@H](C)CO)S3(=O)=O)cc1	.	.	-8	.	-16
CC(=O)Nc1ccc(SC[C@H](C)CN2CC[C@H](C(C)(C)C)CCC2=O)cc1	.	.	46*	.	-4
